Laboratory results reported in the supplement of paper PMC7156485.
± gives the standard deviation of the averaged measurements.

Each compound was assayed on TDF (assay: cell number relative to DMSO (% of DMSO); higher = more cells (less growth inhibition / toxicity)). Conditions: concentration: 10 µM; 24 h.
Outline: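 Cells were seeded at 800 per well in 384-well plates with RPMI containing 10% FBS; both HCC1569 and TDF lines were used. Compounds were added at 10 µM for 24 h at 37 °C, in triplicate, before fixation in 3.7% formaldehyde and staining with a rabbit anti-H1.0 antibody, an AlexaFluor 647 secondary and DAPI. H1.0 nuclear intensity or cell number is reported as percent of the plate control using the median of replicates, and HCC1569 values were smoothed for positional effects.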
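Further: TDF denotes transformed human dermal fibroblasts of mesenchymal origin.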

SMILES | cell number
COc1ccc(-c2ccc3cc(C(=O)O)ccc3c2)cc1C12CC3CC(CC(C3)C1)C2 [Adapalene] | 88.7
COc1ccc(-c2cnc3c(-c4ccsc4)cnn3c2)cc1 [VEGF Receptor 2 Kinase Inhibitor IV] | 95.5
Cl.O=C(O)C1CCCN(CCC=C(c2ccccc2)c2ccccc2)C1 (centres undefined) | 92.7
COC(=O)c1sccc1S(=O)(=O)Nc1ccc(Nc2ccccc2)cc1OC | 92.5
CC(CN1c2ccccc2Sc2ccccc21)N(C)C.Cl (centres undefined) | 105
O=c1[nH]c2ccccc2n1CCN1CCN(c2cccc(C(F)(F)F)c2)CC1 | 111
O=C1C=C(CO)OCC1=O [5-hydroxy-2-(hydroxymethyl)-4H-pyran-4-one] | 94.6
O=C1C(=O)C(c2ccc(O)c(O)c2)Oc2cc(O)cc(O)c21 (centres undefined) [2-(3,4-dihydroxyphenyl)-3,5,7-trihydroxy-4H-chromen-4-one] | 74.4
O=C(O)CNC(=O)C(CS)Cc1ccccc1 (racemic) [DL-Thiorphan] | 95.5
CCN(CC)CCNC(=O)c1cc(Cl)c(N)cc1OC [Metoclopramide] | 105
C=C1C(=CC=C2CCCC3(C)C2CCC3C(C)CCCC(C)C)CC(O)CC1O (centres undefined) [Alfacalcidol] | 101
C=CCSC[C@H](N)C(=O)O [(2R)-3-(allylsulfanyl)-2-aminopropanoic acid] | 95.1
O=C(O)c1cc(-c2ccc(F)cc2F)ccc1O [Diflunisal] | 100
CCCNCC(O)COc1ccccc1C(=O)CCc1ccccc1 (centres undefined) [Propafenone] | 101
O=C1NC(=O)C(c2ccccc2)(c2ccccc2)N1 [5,5-Diphenylhydantoin] | 108
COc1cc2nc(N3CCN(C(=O)C4CCCO4)CC3)nc(N)c2cc1OC (centres undefined) [Terazosin] | 87.9
Nc1ccc(S(=O)(=O)Nc2ccnn2-c2ccccc2)cc1 [Sulfaphenazole] | 113
COc1ccc2cc(C(C)C(=O)O)ccc2c1 (centres undefined) [Naproxen] | 83.8
COc1cc2c3cc1Oc1c(OC)c(OC)cc4c1C(Cc1ccc(OC(=O)c5ccc([N+](=O)[O-])cc5)c(c1)Oc1ccc(cc1)CC3N(C)CC2)N(C)CC4 (centres undefined) [E6 Berbamine] | 95.2
CC(Cc1ccc(O)c(O)c1)(NN)C(=O)O.O (centres undefined) [Carbidopa.H2O] | 107

SMILES | cell number
COC(=O)C1C(O)CCC2CN3CCc4c([nH]c5ccccc45)C3CC21.Cl (centres undefined) [Rauwolscine] | 99.5
CC12C=CC(=O)C=C1CCC1C2C(=O)CC2(C)C1CCC2(O)C(=O)CO (centres undefined) [Prednisone] | 106
O=c1[nH]c(=O)c2nc3ccccc3nc2[nH]1 [Alloxazine] | 91.6
CCCCCCCCCCCCCCCC(=O)OCC(COP(=O)(O)O)OC(=O)CCCCCCCCCCCCCCC (centres undefined) [Dipalmitoylphosphatidic acid] | 107
C=C1CC2C3C=C(C)C4=CC(=O)CCC4(C)C3CCC2(C)C1(OC(C)=O)C(C)=O (centres undefined) [Melengestrol Acetate] | 103
CCCCCCC=CCCCCCCCCCC(=O)O [11(Z)-Octadecenoic acid] | 101
CN(C)CCCN1c2ccccc2Sc2ccccc21.Cl [Promazine hydrochloride] | 107
CC(C)C1NC(=O)C(CCCCN)NC(=O)C(Cc2c[nH]c3ccccc23)NC(=O)C(Cc2ccc(O)cc2)NC(=O)C(C)N(C)C(=O)C(Cc2ccccc2)NC1=O (centres undefined) [Seglitide] | 98.2
COc1cc2c(cc1OC)C(c1ccccc1)CN(C)CC2.O=C(O)C=CC(=O)O (centres undefined) | 98.3
O=C(NOCC1CC1)c1ccc(F)c(F)c1Nc1ccc(I)cc1Cl | 71
Cl.N[C@@H](CCC(=O)O)C(=O)O [L-Glutamic acid hydrochloride] | 114
COc1cc(C=Cc2ccccc2)oc(=O)c1 [5,6-Dehydrokawain] | 97.5
CNC1C(O)C(NC)C2OC3(O)C(=O)CC(C)OC3OC2C1O (centres undefined) [Spectinomycin] | 98
CCN(CC)CCCC(C)Nc1ccnc2cc(Cl)ccc12.O=P(O)(O)O.O=P(O)(O)O (centres undefined) [Chloroquine diphosphate] | 106
COCc1c(C(C)C)nc(C(C)C)c(C=CC(O)CC(O)CC(=O)O)c1-c1ccc(F)cc1 (centres undefined) [Cerivastatin] | 39
CCC=CCC=CCC=CCCCCCCCCCC(=O)O [Eicosatrienoic acid] | 96.7 ± 14
CC(Cc1ccccc1)(NC(=O)CN)c1ccccc1.Cl (centres undefined) | 107
CCCCCCCCCCCCCCCC(=O)NCCc1ccc(O)c(O)c1 [Palmitoyl dopamine] | 101
COC1=C2CC(C)=c3c(C(C)=O)c(OC)c(O)c4c3c2c2c(cc(OC)c3c(OC)cc(O)c4c32)C(=O)C1=O [Hypocrellin B] | 95
